# Assay results as given in ChEMBL document CHEMBL1961873, “Compounds: GSK PKIS; Assays: Nanosyn kinase panel” (2012).
# Key:
# [1] = target: CDK3/Cyclin E (Homo sapiens) (UniProt P24864+Q00526); conditions: at 1 µM;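 also: each figure is a mean percent inhibition of the CDK3/cyclin E complex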
# [2] = target: Cyclin-dependent kinase 4 (Homo sapiens) (UniProt P11802); conditions: at 0.1 µM
# [3] = target: Cyclin-dependent kinase 4 (Homo sapiens) (UniProt P11802); conditions: at 1 µM
# [4] = target: Cyclin-dependent kinase 5 (Homo sapiens) (UniProt Q00535); conditions: at 0.1 µM
# [5] = target: Cyclin-dependent kinase 5 (Homo sapiens) (UniProt Q00535); conditions: at 1 µM
# [6] = target: Cyclin-dependent kinase 6 (Homo sapiens) (UniProt Q00534); conditions: at 0.1 µM
# [7] = target: Cyclin-dependent kinase 6 (Homo sapiens) (UniProt Q00534); conditions: at 1 µM
# [8] = target: Dual specificity protein kinase CLK2 (Homo sapiens) (UniProt P49760); conditions: at 0.1 µM
# [9] = target: Dual specificity protein kinase CLK2 (Homo sapiens) (UniProt P49760); conditions: at 1 µM
# [10] = target: Dual specificity protein kinase CLK3 (Homo sapiens) (UniProt P49761); conditions: at 0.1 µM
# [11] = target: Dual specificity protein kinase CLK3 (Homo sapiens) (UniProt P49761); conditions: at 1 µM
# [12] = target: Dual specificity tyrosine-phosphorylation-regulated kinase 1A (Homo sapiens) (UniProt Q13627); conditions: at 0.1 µM
# [13] = target: Dual specificity tyrosine-phosphorylation-regulated kinase 1A (Homo sapiens) (UniProt Q13627); conditions: at 1 µM
# [14] = target: Dual specificity tyrosine-phosphorylation-regulated kinase 1B (Homo sapiens) (UniProt Q9Y463); conditions: at 0.1 µM
# [15] = target: Dual specificity tyrosine-phosphorylation-regulated kinase 1B (Homo sapiens) (UniProt Q9Y463); conditions: at 1 µM
# [16] = target: T1, Dual specificity tyrosine-phosphorylation-regulated kinase 2 (Homo sapiens) (UniProt Q92630); conditions: at 0.1 µM
# T1 sequence (whole entry): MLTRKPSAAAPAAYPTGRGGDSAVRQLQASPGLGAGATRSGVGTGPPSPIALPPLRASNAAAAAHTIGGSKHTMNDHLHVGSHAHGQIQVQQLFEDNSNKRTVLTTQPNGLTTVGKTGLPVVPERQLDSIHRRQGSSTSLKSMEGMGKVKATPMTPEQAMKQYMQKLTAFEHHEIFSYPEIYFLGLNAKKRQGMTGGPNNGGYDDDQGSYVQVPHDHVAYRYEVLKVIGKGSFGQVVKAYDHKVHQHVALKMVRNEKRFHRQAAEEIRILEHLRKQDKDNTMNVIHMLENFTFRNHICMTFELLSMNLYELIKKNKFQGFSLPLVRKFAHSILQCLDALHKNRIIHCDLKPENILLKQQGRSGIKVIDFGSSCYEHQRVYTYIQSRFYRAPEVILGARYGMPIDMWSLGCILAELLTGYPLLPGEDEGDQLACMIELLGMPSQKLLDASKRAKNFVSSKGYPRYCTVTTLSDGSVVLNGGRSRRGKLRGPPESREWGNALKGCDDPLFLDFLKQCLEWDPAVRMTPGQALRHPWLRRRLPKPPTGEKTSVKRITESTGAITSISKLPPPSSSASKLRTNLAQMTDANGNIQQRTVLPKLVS
# [17] = target: T1, Dual specificity tyrosine-phosphorylation-regulated kinase 2 (Homo sapiens); conditions: at 1 µM
# [18] = target: Glycogen synthase kinase-3 alpha (Homo sapiens) (UniProt P49840); conditions: at 0.1 µM
# [19] = target: Glycogen synthase kinase-3 alpha (Homo sapiens) (UniProt P49840); conditions: at 1 µM
# [20] = target: Glycogen synthase kinase-3 beta (Homo sapiens) (UniProt P49841); conditions: at 0.1 µM;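 also: values are mean percent inhibition of GSK3B activity, from the GSK Published Kinase Inhibitor Set (PKIS) screening dataset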
# Sequence of Glycogen synthase kinase-3 beta (Homo sapiens) (P49841 whole entry, looked up): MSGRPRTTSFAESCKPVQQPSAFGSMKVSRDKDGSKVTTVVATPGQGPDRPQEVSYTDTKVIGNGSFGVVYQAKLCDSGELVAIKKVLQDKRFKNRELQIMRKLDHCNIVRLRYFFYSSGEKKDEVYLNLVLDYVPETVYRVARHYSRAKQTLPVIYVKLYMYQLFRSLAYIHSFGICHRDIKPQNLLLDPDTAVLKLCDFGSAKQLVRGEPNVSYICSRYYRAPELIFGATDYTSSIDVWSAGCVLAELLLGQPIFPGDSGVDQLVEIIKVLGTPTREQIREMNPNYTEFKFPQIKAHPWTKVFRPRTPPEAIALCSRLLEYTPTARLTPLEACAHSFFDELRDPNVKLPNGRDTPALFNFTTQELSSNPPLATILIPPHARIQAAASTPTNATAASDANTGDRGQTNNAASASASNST
# Sequence of Dual specificity protein kinase CLK2 (Homo sapiens) (P49760 whole entry, looked up): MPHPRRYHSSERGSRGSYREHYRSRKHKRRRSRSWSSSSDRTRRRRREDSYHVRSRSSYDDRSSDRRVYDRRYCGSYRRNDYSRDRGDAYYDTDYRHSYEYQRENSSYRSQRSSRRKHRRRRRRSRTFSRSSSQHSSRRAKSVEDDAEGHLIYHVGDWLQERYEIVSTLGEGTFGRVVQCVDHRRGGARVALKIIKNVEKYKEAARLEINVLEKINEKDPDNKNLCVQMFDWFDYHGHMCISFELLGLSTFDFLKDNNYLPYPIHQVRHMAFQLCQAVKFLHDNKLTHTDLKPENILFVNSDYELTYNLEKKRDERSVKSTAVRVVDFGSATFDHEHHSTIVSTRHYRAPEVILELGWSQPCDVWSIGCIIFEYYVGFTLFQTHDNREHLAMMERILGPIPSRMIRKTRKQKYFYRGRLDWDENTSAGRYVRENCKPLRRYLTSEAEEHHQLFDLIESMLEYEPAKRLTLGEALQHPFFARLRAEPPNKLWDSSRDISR
# Sequence of Dual specificity tyrosine-phosphorylation-regulated kinase 1B (Homo sapiens) (Q9Y463 whole entry, looked up): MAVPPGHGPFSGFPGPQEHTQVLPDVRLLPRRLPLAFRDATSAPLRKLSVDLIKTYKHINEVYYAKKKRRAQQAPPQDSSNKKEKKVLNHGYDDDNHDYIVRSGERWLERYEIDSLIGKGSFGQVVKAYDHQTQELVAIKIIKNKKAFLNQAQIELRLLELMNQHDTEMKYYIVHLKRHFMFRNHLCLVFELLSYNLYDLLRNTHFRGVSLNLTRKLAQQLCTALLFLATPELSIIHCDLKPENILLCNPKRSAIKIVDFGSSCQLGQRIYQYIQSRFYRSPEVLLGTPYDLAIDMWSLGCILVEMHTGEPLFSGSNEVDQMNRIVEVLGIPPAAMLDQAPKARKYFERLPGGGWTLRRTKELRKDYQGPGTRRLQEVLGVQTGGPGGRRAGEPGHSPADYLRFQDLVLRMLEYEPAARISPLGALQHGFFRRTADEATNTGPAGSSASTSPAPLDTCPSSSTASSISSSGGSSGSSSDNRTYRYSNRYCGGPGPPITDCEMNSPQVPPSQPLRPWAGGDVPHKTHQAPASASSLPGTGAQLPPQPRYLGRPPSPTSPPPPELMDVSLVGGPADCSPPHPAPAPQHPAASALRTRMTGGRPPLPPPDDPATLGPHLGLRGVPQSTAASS
# Sequence of Dual specificity protein kinase CLK3 (Homo sapiens) (P49761 whole entry, looked up): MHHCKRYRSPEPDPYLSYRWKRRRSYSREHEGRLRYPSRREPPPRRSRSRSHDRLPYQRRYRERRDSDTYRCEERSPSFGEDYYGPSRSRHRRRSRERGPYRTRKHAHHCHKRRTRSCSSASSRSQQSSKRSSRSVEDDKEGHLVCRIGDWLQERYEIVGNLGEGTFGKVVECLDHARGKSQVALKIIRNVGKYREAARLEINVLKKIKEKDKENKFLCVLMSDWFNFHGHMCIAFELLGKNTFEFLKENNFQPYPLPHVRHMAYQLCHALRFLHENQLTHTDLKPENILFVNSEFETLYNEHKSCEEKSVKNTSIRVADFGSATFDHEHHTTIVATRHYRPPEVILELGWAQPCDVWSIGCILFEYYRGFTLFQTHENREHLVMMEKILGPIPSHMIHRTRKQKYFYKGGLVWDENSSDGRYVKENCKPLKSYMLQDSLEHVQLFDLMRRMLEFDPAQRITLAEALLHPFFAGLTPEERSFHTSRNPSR
# Sequence of Glycogen synthase kinase-3 alpha (Homo sapiens) (P49840 2-483 limits assumed): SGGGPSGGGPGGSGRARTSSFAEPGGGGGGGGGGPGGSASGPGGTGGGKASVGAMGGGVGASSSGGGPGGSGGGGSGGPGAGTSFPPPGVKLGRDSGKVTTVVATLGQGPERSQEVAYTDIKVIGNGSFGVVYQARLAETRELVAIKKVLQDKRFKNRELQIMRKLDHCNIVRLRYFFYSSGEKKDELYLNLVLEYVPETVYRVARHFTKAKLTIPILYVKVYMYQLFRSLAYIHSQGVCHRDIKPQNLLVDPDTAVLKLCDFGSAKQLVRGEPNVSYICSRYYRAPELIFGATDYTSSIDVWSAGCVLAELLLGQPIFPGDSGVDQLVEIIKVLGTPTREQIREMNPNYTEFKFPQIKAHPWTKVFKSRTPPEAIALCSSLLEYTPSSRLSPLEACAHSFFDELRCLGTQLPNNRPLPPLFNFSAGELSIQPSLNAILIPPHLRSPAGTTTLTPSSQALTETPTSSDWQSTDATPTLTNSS
# Sequence of Cyclin-dependent kinase 5 (Homo sapiens) (Q00535 whole entry, looked up): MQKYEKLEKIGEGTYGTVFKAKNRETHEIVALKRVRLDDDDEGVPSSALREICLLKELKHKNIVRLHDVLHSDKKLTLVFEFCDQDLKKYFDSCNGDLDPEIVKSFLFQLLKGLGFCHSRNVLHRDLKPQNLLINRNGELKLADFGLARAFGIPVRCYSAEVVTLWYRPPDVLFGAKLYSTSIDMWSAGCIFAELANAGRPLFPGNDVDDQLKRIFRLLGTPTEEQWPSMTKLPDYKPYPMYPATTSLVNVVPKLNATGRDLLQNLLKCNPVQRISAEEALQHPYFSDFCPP
# Sequence of CDK3/Cyclin E (Homo sapiens) (P24864 whole entry, looked up): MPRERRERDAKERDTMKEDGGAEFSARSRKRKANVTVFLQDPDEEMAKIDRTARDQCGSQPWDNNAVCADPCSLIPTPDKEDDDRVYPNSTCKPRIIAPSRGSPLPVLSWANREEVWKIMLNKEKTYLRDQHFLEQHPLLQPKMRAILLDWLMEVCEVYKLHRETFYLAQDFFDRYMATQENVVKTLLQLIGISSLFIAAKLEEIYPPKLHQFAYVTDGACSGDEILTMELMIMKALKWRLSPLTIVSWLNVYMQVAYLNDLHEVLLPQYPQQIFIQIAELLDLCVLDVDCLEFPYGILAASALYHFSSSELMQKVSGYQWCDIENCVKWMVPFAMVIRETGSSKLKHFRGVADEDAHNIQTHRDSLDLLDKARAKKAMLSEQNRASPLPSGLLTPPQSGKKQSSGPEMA
# Sequence of CDK3/Cyclin E (Homo sapiens) (Q00526 whole entry, looked up): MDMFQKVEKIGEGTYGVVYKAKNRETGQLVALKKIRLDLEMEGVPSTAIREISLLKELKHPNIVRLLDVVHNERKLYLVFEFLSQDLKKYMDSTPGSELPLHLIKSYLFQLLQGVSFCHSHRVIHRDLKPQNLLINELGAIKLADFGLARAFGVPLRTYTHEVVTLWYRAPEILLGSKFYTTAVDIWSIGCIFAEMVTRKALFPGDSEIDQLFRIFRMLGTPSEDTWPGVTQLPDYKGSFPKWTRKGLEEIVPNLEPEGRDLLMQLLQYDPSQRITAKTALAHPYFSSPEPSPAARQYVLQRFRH
# Sequence of Cyclin-dependent kinase 6 (Homo sapiens) (Q00534 whole entry): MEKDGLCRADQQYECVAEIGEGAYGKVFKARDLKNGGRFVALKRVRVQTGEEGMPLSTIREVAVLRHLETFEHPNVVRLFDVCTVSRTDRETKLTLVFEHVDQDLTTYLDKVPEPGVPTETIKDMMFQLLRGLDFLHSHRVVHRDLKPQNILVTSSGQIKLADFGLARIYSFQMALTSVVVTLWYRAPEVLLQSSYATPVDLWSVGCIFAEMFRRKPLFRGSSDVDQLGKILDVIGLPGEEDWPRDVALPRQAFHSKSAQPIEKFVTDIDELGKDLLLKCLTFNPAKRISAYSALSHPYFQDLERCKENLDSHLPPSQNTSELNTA
# Sequence of Cyclin-dependent kinase 4 (Homo sapiens) (P11802 whole entry): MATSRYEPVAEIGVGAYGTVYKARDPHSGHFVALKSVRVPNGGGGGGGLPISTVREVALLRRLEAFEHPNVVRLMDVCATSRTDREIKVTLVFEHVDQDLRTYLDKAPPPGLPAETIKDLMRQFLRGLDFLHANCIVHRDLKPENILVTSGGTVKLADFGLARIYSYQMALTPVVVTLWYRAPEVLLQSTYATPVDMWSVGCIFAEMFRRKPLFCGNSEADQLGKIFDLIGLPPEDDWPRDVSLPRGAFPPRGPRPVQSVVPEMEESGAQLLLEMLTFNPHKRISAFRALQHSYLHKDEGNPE
SMILES,inhibition [1] [%],inhibition [2] [%],inhibition [3] [%],inhibition [4] [%],inhibition [5] [%],inhibition [6] [%],inhibition [7] [%],inhibition [8] [%],inhibition [9] [%],inhibition [10] [%],inhibition [11] [%],inhibition [12] [%],inhibition [13] [%],inhibition [14] [%],inhibition [15] [%],inhibition [16] [%],inhibition [17] [%],inhibition [18] [%],inhibition [19] [%],inhibition [20] [%]
Fc1ccc(-c2ncn(CCCN3CCOCC3)c2-c2ccncc2)cc1,1.42,0.02,5.08,1.43,3.98,-8.34,-1.04,1.11,2.52,-1.43,0.51,-0.26,0.01,-0.42,-0.19,-0.03,0.55,-0.11,4.21,-0.54
CCN(CC)Cc1ccc(Nc2nccc(-c3cnn4ncccc34)n2)cc1,78.8,53.8,69.8,32.1,66.8,25.9,62.1,50.1,91.7,-2.57,5.2,40,88,43.6,69.2,5.06,25.7,24.4,65.8,18
Fc1ccc(-c2ncn(C3CCNCC3)c2-c2ccnc(Oc3ccc(Oc4ccccc4)cc3)n2)cc1,-1.29,4.1,3.52,0.97,1.86,-6.79,-6.24,2.06,4.62,0.9,1.21,2.96,3.95,-0.87,0.42,4.61,7.67,2.97,2.77,2.21
C/C(Nc1ccc(S(N)(=O)=O)cc1)=C1/C(=O)Nc2ccccc21,50.1,3.5,32,8.67,44.7,37,74.7,0.33,2.45,-0.03,1.28,3.02,11.5,2.13,12.7,-1.67,3.79,1.25,7.04,1.17
Fc1ccc(-c2ncn(C3CCNCC3)c2-c2ccnc(Oc3ccc4c(c3)OCO4)n2)cc1,-0.86,1.48,3.63,0.16,1.51,1.03,2.27,0.55,0.01,0.88,-2.27,3.17,4.78,-1.37,0.33,3.24,3.38,2.07,5.18,2.71
O=C1NC(=O)C(c2cccc(Cl)c2)=C1Nc1ccc(Cl)c(C(=O)O)c1,-3.39,1.47,1.74,-0.04,1.05,-2.3,1.32,3.2,0.9,1.12,2.4,1.22,5.02,-0.3,1.57,1.93,2.84,32.8,77.5,–
CNC(=O)c1cncc(/C=C/c2c(C)cccc2C)c1,-0.8,-2.46,-1.6,-2.99,-1.16,3.56,0.79,0.58,-1.19,-2,-2.04,-1.29,2.27,0.49,1.89,-0.14,-0.61,-2.93,-0.82,-1.93
N#Cc1ccc(Oc2nccc(-c3c(-c4ccc(F)cc4)ncn3C3CCNCC3)n2)cc1,-2.53,0.98,3.8,0.41,1.15,1.26,-1.15,1,-0.9,0.28,-0.16,2.5,3.49,-2.39,-1.58,2.92,2.24,1.66,2.69,0.3
CCC(=O)Nc1ccc(C)c(-c2ccc(C(=O)NCC3CC3)cc2)c1,-2.39,3.38,5.05,1.58,1.54,0.4,0,0.05,-0.08,0.16,-0.21,1.98,3.18,-0.71,0.18,3.11,2.91,1.84,3.42,0.54
COC(=O)Nc1nc2ccc(Sc3ccc(NC(=O)Nc4cc(C(F)(F)F)ccc4F)cc3)cc2[nH]1,0.64,-4.86,1.81,0.21,1.9,7.92,2.22,1.38,-0.84,0.48,2.87,0.92,1.72,1.9,3.2,0.2,0.89,0.12,0.68,2.16
COc1cc(C)c(N(C)C(=O)CN(C)C)cc1Nc1nc(Nc2cccc(F)c2C(N)=O)c2cc[nH]c2n1,0.55,-3.32,-2.23,-3.87,-4.34,-3.28,-2.66,2.65,12.6,-5.35,-1.03,2.09,15.2,-1.79,13.1,2.31,1.64,-2.99,-1.13,-3.79
C#Cc1cccc(Nc2ncnc3ccc(OCCCCNCCS(C)(=O)=O)cc23)c1,-3.02,-1.23,0.97,-2.73,-2.83,-4.26,0.21,1.01,1.36,-1.3,-1.87,0.92,4.86,-2.75,-1.25,2.91,7.08,-0.41,1.81,-0.71
Clc1ccc(CNc2nccc(-c3cnn4ncccc34)n2)cc1,17.3,3.89,20.1,7.08,36.9,13.8,11,7.28,43.6,1.27,6.69,16,58,28.6,74.2,0.77,7.51,2.42,9.8,2.82
CN1CCN(CCCNc2nc3ccc(Oc4ccc(NC(=O)Nc5cc(C(F)(F)F)ccc5F)cc4)cc3[nH]2)CC1,2.2,-3.04,-2.88,-2.74,-3.46,-4.09,-1.64,2.17,1.41,-3.87,-3.62,-4.06,-2.54,-2.52,-2.58,0.8,-0.19,-2.85,0.59,-2.95
COc1ccc2ncn(-c3cc(O[C@H](C)c4ccccc4Cl)c(C(N)=O)s3)c2c1,-2.98,-2.27,-0.19,-3.87,-2.17,-3.71,-2.1,0.43,0.2,-2.29,-2.47,-1.4,0.78,-5.09,-1.96,2.27,2.75,-1.42,1.7,-1.37
CN(C)c1ccc2c(c1)/C(=C/Nc1ccc(S(N)(=O)=O)cc1)C(=O)N2,38.9,11.3,43.5,16.2,57,4.7,48.2,1.72,11,0.66,3.39,7.43,33.4,4.54,24.5,1.54,4.74,8.28,21.6,6.03
CCc1cccc(CC)c1/C=C/c1cncc(C(=O)NC)c1,1.62,3.61,4.03,0.43,1.68,3.11,2.84,-1.55,3.8,1.35,1.66,1.88,5.03,1.08,3.49,2.13,2.5,2.14,6.98,2.21
NCc1ccc(-n2c(-c3nonc3N)nc3cnccc32)cc1,6.36,5.03,10.2,4.76,11.9,-0.37,5.55,6.2,28.7,2.13,3.13,8.53,37.5,5.66,36.4,3.41,4.54,25.6,67,18.1
Cc1ccc(NC(=O)c2ccoc2)cc1-c1ccc(C(=O)NCC2CC2)cc1,-5.1,0.87,2.89,0.24,1.07,-5.62,0.19,0.43,-2.64,0.53,0.49,2.62,3.4,-0.58,2.65,1.99,0.34,11,0.83,6.09
Cc1ccc(C(=O)NC(C)C)cc1-c1ccc(C(=O)NCC2CC2)cc1,-1.55,-0.49,0.6,0.55,2.73,-1.81,-0.75,-1.1,-0.78,-0.64,0.67,1.18,2.28,3.39,3.96,-2.49,-3.21,1.52,3.31,1.46
CCc1ccc(Oc2nccc(-c3c(-c4ccc(F)cc4)ncn3C3CCNCC3)n2)cc1,-3.4,1.49,2.34,0.94,2.25,-3.34,-4.3,1.29,3.58,0.96,0.51,0.92,1.59,-0.38,1.04,4.87,4.71,3.69,7.13,2.44
c1ccc(-c2n[nH]cc2-c2ccnc(-c3ccc(OCCN4CCOCC4)cc3)c2)nc1,3.2,5.35,6.08,5.7,4.87,1.73,4.81,2.87,3.2,0.66,0.55,4.43,5.39,7.33,6.5,-0.9,-1.36,5.19,4.57,4.18
COc1cc(N2CCN(C(C)C)CC2)ccc1Nc1nc(Nc2ccc(F)cc2C(=O)NC[C@@H](O)CO)c2cc[nH]c2n1,-3.1,-2.67,-0.98,-3.1,-4.32,-8.05,-5.78,29.4,82.9,-0.73,4.1,0.93,12.7,-2.96,12,3.04,5.79,-1.27,0.1,-0.78
Fc1ccc(-c2nc3n(c2-c2ccncc2)CCS3)cc1,-2.73,-1.97,-0.8,-2.49,-2.61,-7.51,-1.4,1.78,0.05,-1.51,-2.32,0.54,0.87,-3.06,-3.89,2.91,2.31,-0.87,3.8,-1.43
COc1cccc(-n2cnc3c(N/N=C/c4ccncc4)ncnc32)c1,0.9,-6.94,-4.27,-3.69,-0.49,-0.76,-8.82,3.04,5.72,-3.93,-2.92,-3.39,2.17,-3.26,-0.65,0.79,2.96,3.64,34.7,3.02
CN(C)CCCNc1nccc(-c2c(-c3ccc(F)cc3)nn3cc(C(F)(F)F)ccc23)n1,1.62,-2.82,1.54,-1.32,1.69,-1.2,-0.54,1.26,-0.07,-2.82,-2.17,-2.63,1.55,-2.7,-0.43,1.01,2.09,2.87,7.76,3.14
